Measurements: the supplement of paper PMC10849652
The full data set covers some 7,900 targets. This sample favours those with a hit. About 0.6% of all pairs of compound and target were hits. Unmarked numbers belong to inactive results.

Tests used:
Assay in all cases: log2 fold change, soluble protein after heating vs DMSO (PISA); higher = thermal stabilisation; K562 cells, 10 uM, 30 min; active = over 0.2 and 3.5 SD of the protein, either way, in both replicates (recomputed)
IRAK-1-4 Inhibitor I = compound: C1COCCN1CCN2C3=CC=CC=C3N=C2NC(=O)C4=CC(=CC=C4)[N+](=O)[O-] [IRAK-1-4 Inhibitor I]
In short: (§1)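 K562 cells at 2×10^6 cells/mL were treated with 10 μM compound for 30 min. Aliquots were heated for 3 min across 48°C-58°C, pooled, and extracted in PBS with 0.5% NP-40 at 4°C; soluble protein was the supernatant after 21,000xg for 90 min. Soluble protein was quantified by TMTpro 16plex LC-MS/MS with channel sums equalised, and reported as log2 fold change in thermal stability against DMSO controls, with values from duplicates.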

ibrutinib = compound: C=CC(=O)N1CCC[C@@H](n2nc(-c3ccc(Oc4ccccc4)cc3)c3c(N)ncnc32)C1 [ibrutinib]
In short: as §1

[1] = compound: CC(=O)c1cnc2ccc(-c3cc(Cl)c(O)c(Cl)c3)nc2c1N[C@H]1CC[C@H](CN(C)C)CC1
In short: as §1

ralimetinib = compound: CC(C)(C)Cn1c(N)nc2ccc(-c3[nH]c(C(C)(C)C)nc3-c3ccc(F)cc3)nc21 [ralimetinib]
In short: as §1

[2] = compound: CC(C)(O)CC(=O)NCCn1ccc2ncnc(Nc3ccc(Oc4cccc(C(F)(F)F)c4)c(Cl)c3)c21
In short: as §1

[3] = compound: CC(C)C1=C2N=C(C=C(N2N=C1)NCC3=CC=CC=C3)NCCCCCCN
In short: as §1

[4] = compound: CC(C)C[C@@H](C=O)NC(=O)[C@H](CC(C)C)NC(=O)[C@H](CC(C)C)NC(=O)OCc1ccccc1
In short: as §1

pinometostat = compound: CC(C)N(C[C@H]1O[C@@H](n2cnc3c(N)ncnc32)[C@H](O)[C@@H]1O)[C@H]1C[C@@H](CCc2nc3cc(C(C)(C)C)ccc3[nH]2)C1 [pinometostat]
In short: as §1

[5] = compound: CC1=C(C(CC(=O)N1)C2=CC=C(C=C2)C(F)(F)F)C(=O)NC3=C(C=C4C(=C3)C=NN4)F
In short: as §1

[6] = compound: CC1=C(C2=C(C=C1)C(=O)C3=CC=CC=C3N2CCCN)C
In short: as §1

Sequence of UniProt Q5QJE6 (Q5QJE6 whole entry, looked up): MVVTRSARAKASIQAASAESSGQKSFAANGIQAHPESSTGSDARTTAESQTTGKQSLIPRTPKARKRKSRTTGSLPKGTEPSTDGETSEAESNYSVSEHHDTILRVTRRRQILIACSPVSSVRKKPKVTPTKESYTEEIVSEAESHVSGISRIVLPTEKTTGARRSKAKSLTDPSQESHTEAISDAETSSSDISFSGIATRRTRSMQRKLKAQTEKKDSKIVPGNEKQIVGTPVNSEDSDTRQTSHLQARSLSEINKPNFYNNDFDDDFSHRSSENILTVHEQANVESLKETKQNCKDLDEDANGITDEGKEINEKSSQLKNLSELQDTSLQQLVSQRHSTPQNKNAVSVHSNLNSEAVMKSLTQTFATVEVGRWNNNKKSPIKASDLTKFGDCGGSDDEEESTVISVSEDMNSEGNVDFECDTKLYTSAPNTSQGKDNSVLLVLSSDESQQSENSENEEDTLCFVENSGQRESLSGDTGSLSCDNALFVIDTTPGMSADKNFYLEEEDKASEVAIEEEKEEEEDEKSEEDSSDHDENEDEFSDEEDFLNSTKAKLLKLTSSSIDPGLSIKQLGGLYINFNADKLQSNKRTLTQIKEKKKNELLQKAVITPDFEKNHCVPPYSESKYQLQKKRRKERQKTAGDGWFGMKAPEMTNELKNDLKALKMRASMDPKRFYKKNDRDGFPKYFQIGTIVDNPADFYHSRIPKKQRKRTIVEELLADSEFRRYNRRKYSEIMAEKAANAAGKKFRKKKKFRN
Sequence of UniProt Q9NXF7 (Q9NXF7 whole entry, looked up): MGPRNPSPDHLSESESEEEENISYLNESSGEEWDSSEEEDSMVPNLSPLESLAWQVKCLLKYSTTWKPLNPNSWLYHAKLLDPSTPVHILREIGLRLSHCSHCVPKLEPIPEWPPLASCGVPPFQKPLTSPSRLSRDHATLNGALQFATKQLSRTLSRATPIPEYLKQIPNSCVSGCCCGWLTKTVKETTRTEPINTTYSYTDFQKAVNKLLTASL
Sequence of UniProt Q96EV8 (Q96EV8 whole entry, looked up): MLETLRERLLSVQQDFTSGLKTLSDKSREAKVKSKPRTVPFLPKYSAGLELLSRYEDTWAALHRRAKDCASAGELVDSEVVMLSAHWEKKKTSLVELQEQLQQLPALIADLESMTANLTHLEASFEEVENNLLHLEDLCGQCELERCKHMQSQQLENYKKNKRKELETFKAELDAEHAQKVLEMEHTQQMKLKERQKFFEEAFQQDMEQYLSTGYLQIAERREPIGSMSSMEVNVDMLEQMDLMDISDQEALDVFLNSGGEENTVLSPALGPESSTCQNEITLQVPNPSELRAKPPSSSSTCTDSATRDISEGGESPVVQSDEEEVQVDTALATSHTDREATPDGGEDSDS
Sequence of UniProt Q96KC8 (Q96KC8 whole entry, looked up): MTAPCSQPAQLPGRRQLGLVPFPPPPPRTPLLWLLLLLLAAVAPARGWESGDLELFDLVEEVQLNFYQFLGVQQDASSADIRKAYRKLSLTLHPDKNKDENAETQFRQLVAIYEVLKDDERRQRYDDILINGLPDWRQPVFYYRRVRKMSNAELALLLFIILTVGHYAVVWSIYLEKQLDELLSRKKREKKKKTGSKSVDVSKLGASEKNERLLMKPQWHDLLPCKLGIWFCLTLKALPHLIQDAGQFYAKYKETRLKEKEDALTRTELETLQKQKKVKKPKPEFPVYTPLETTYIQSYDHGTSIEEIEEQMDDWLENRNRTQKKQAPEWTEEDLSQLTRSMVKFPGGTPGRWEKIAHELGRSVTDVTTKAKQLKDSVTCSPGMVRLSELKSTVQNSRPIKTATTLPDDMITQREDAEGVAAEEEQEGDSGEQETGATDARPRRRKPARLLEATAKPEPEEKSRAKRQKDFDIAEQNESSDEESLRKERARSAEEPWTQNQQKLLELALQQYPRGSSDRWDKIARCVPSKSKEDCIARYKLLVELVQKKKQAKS
Sequence of UniProt Q16643 (Q16643 whole entry, looked up): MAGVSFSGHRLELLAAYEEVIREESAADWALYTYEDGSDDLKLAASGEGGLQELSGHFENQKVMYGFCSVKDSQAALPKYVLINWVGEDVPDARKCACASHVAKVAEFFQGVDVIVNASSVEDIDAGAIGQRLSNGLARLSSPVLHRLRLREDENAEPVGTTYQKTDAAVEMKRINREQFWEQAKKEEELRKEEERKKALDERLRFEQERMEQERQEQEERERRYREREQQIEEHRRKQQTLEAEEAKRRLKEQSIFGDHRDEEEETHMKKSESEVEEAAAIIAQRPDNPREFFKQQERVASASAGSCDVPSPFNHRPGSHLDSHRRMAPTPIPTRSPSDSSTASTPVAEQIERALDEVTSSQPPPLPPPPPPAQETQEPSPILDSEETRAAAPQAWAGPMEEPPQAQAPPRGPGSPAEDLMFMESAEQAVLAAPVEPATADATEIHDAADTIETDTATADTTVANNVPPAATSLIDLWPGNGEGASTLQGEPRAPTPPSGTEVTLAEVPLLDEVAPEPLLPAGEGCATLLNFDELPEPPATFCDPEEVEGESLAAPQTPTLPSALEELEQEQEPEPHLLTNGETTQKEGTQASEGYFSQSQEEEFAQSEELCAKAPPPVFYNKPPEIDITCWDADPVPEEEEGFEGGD
Sequence of UniProt P06730 (P06730 whole entry, looked up): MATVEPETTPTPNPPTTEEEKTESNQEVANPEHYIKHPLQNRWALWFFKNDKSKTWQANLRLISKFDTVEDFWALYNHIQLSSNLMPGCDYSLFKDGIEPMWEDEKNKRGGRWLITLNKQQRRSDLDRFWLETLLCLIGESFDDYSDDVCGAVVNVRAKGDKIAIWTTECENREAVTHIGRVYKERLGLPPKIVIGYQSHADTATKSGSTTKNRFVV
Sequence of UniProt Q9NV70 (Q9NV70 whole entry, looked up): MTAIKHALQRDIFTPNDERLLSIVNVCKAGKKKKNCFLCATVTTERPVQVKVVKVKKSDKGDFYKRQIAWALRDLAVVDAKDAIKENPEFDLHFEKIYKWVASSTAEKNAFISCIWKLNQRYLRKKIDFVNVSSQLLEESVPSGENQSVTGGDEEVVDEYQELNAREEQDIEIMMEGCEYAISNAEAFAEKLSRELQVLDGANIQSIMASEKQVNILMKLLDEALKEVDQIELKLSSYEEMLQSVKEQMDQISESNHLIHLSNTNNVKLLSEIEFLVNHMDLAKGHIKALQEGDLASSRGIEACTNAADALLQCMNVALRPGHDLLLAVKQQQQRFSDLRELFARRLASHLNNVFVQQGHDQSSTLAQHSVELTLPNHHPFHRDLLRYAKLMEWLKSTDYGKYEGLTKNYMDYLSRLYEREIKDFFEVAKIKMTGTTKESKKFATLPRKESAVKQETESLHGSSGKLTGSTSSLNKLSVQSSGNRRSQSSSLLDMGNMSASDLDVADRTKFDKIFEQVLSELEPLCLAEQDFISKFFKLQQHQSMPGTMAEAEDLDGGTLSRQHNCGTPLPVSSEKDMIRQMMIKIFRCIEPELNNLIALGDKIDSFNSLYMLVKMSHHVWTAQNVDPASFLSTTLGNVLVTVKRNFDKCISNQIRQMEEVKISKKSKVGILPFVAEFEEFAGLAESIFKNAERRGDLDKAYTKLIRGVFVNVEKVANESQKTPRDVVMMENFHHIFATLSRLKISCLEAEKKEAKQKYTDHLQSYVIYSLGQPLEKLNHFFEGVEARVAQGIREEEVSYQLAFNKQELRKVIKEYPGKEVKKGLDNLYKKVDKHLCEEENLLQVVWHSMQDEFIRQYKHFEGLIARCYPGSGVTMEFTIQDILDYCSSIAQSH
Sequence of UniProt Q86UK5 (Q86UK5 whole entry, looked up): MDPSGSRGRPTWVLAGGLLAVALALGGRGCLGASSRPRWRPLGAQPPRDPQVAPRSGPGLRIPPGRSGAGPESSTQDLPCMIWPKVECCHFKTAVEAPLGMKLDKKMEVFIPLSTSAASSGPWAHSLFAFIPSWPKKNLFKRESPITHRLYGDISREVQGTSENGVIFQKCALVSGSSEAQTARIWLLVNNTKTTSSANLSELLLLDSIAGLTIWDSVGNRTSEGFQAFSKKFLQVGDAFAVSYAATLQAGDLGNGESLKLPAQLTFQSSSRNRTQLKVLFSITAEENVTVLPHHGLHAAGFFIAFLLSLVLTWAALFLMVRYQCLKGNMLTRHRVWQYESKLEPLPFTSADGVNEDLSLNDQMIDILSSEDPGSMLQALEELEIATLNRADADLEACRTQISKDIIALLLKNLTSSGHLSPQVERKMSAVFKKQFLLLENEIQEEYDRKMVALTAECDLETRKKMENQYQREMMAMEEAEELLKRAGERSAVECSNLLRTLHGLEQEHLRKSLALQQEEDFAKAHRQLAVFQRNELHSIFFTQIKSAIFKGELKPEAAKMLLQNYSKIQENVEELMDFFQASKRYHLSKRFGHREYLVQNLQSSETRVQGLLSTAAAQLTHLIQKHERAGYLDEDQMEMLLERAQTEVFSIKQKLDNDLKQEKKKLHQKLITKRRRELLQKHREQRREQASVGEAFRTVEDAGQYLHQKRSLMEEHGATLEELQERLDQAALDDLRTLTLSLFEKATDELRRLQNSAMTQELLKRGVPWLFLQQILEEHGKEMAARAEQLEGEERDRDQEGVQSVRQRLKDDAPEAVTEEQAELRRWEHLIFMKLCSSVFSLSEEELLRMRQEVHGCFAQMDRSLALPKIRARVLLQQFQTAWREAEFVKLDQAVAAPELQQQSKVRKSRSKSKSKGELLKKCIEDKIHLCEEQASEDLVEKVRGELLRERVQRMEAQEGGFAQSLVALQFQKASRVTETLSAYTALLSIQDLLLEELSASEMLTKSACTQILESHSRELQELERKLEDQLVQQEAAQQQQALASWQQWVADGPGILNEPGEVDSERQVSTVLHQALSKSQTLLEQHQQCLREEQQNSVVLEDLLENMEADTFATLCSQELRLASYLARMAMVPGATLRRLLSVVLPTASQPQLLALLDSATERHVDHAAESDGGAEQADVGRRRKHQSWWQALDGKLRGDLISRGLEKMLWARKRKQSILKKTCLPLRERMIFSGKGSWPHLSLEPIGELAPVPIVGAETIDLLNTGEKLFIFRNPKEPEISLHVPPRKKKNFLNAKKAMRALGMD

| Target | log2 fold change (IRAK-1-4 Inhibitor I) | log2 fold change (ibrutinib) | log2 fold change [1] | log2 fold change (ralimetinib) | log2 fold change [2] | log2 fold change [3] | log2 fold change [4] | log2 fold change (pinometostat) | log2 fold change [5] | log2 fold change [6] |
| --- | --- | --- | --- | --- | --- | --- | --- | --- | --- | --- |
| FADS1, A0A0A0MR51 | 0.085 | 0.015 | -0.07 | 0.017 | 0.355 (active) | -0.044 | 0.05 | 0.027 | -0.013 | 0.003 |
| EXOC1 (UniProt Q9NV70) | -0.085 | -0.015 | -0.033 | 0.112 | -0.151 | -0.419 (active) | 0.018 | 0.214 | 0.052 | 0.071 |
| DNM2 (UniProt P50570) | 0.022 | 0.017 | -0.023 | -0.02 | -0.081 | -0.075 | 0.029 | -0.014 | -0.012 | 0.076 |
| DTNBP1 (UniProt Q96EV8) | 0.069 | -0.025 | 0.038 | -0.136 | -0.058 | -0.009 | -0.029 | -0.044 | -0.01 | 0.092 |
| EEF1B2 (UniProt P24534) | -0.01 | -0.054 | 0.009 | 0.003 | 0.011 | -0.069 | 0.04 | 0.001 | -0.027 | 0.047 |
| DLD (UniProt P09622) | 0.079 | 0.007 | 0.043 | -0.004 | -0.043 | -0.125 | -0.029 | 0.001 | 0.014 | -0.008 |
| EIF2S3 (UniProt P41091) | -0.126 | 0.021 | -0.004 | 0.061 | 0.05 | 0.052 | 0.075 | 0.077 | 0.005 | 0.195 |
| DNTTIP2 (UniProt Q5QJE6) | -0.027 | 0.045 | -0.265 | 0.089 | 0.046 | -0.234 | 0.046 | 0.266 | -0.017 | -0.975 (active) |
| DUS2 (UniProt Q9NX74) | 0.014 | 0.041 | -0.063 | 0.033 | -0.161 | 0.043 | 0.044 | -0.001 | 0.035 | -0.1 |
| EED, A0A5F9ZI63 | -0.032 | -0.012 | -0.041 | 0.042 | 0.053 | 0.05 | 0.03 | 0.052 | -0.001 | 0.145 |
| DBN1 isoform 3 (UniProt Q16643) | -0.06 | 0.099 | 0.061 | 0.072 | 0.151 | 0.047 | -0.02 | -0.005 | 0.05 | -0.091 |
| EIF4A1 (UniProt P60842) | -0.008 | -0.022 | -0.131 | 0.026 | -0.151 | -0.124 | -0.001 | 0.016 | -0.011 | 0.017 |
| FAM177A1 isoform 2 (UniProt Q8N128) | 0.042 | 0.038 | 0.033 | 0 | -0.242 | -0.245 | 0.029 | 0.081 | 0.062 | -0.019 |
| EGLN1 (UniProt Q9GZT9) | 0.016 | -0.054 | -0.027 | -0.034 | -0.01 | -0.083 | 0.018 | 0.045 | -0.002 | -0.029 |
| FADS3 (UniProt Q9Y5Q0) | 0.029 | 0.018 | -0.031 | -0.064 | -0.121 | -0.011 | 0.102 | 0.038 | -0.033 | 0.054 |
| DPH5 isoform 5 (UniProt Q9H2P9) | 0.036 | 0.025 | -0.01 | -0.018 | -0.053 | 0.045 | -0.071 | -0.009 | 0.022 | 0.027 |
| ERLIN2 (UniProt O94905) | -0.089 | 0.001 | 0.058 | 0.004 | 0 | -0.296 (active) | 0.035 | 0.093 | 0.021 | 0.013 |
| DCAF16 (UniProt Q9NXF7) | -0.04 | 0.017 | 0.039 | 0.034 | -0.052 | -0.027 | 0.018 | 0.055 | -0.047 | -0.105 |
| DCAF6 isoform 3 (UniProt Q58WW2) | 0.025 | -0.004 | -0.018 | -0.022 | -0.022 | 0.056 | 0.023 | -0.004 | 0.015 | -0.034 |
| DDX11 (UniProt Q96FC9) | 0.152 | 0.001 | -0.119 | -0.033 | -0.003 | 0.022 | 0.09 | -0.316 | -0.02 | 0.023 |
| DNAH11 (UniProt Q96DT5) | 0.038 | 0.103 | 0.126 | -0.285 | 0.047 | -0.001 | 0.041 | -0.019 | -0.012 | -0.137 |
| EIF4E isoform 2 (UniProt P06730) | 0.066 | 0.089 | 0.308 | -0.071 | -0.016 | 0.114 | 0.012 | -0.057 | -0.024 | 0.027 |
| EVC2 (UniProt Q86UK5) | 0.052 | 0.032 | -0.061 | -0.15 | 0.038 | 0.064 | 0.038 | -0.011 | 0.091 | -0.014 |
| CTSV (UniProt O60911) | 0.032 | -0.002 | 0.09 | -0.035 | -0.005 | -0.917 (active) | 0.14 | 0.011 | -0.054 | 0.125 |
| DMXL1 (UniProt Q9Y485) | -0.005 | 0.002 | -0.035 | 0.028 | -0.085 | -0.231 | 0.019 | 0.042 | -0.005 | 0.069 |
| DNAJC1 (UniProt Q96KC8) | 0.017 | 0.02 | -0.026 | -0.081 | -0.117 | -0.462 (active) | 0.025 | -0.037 | -0.012 | 0.019 |
| DMAC1 (UniProt Q96GE9) | 0.018 | 0.048 | 0.034 | -0.011 | 0.072 | 0.019 | 0.067 | -0.002 | 0.063 | -0.013 |
| DNM2 isoform 4 (UniProt P50570) | 0.019 | -0.074 | – | 0.005 | -0.101 | -0.047 | -0.04 | -0.063 | 0.007 | – |
| DOLPP1 (UniProt Q86YN1) | 0.008 | -0.017 | -0.19 | -0.128 | – | -0.045 | -0.154 | -0.056 | 0.016 | 0.036 |
| CYB561A3 isoform 2 (UniProt Q8NBI2) | 0.024 | 0.014 | 0.033 | -0.026 | – | -0.164 | -0.019 | -0.054 | -0.069 | -0.027 |
